Laboratory results published in PubChem BioAssay (Tox21).
Inconclusive results are not listed. Calls of active or inactive are those of the source. Unless noted, the call rests on the fitted dose curve; in most records, active means well fitted curve in the direction sought with a large enough effect in the repeat runs; inconclusive means weak or mixed curves; inactive means no such curve, though single readings can be large; an effect the other way counts as inactive or inconclusive.

Assays:
[1] = molecular target: Retinoic acid receptor RXR-alpha (Homo sapiens) (UniProt P19793); assay: qHTS assay to identify small molecule agonists of the RXR signaling pathway (AID 1159527; calls by dose curve; further: nearly all actives have a fitted effect of over 35% in size; further: potency means the concentration at half of the fitted maximal effect)
In short: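 Reporter activation is measured as beta-lactamase activity via FRET substrate cleavage (emission 460/530 nm) in HEK 293T cells expressing an RXR-alpha-driven bla construct, following 16 hr compound exposure at 37 C.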

[2] = qHTS assay to identify small molecule agonists of the RXR signaling pathway - cell viability counter screen (AID 1159529); further: series mostly up to about 77 µM; nearly all actives have a fitted effect of over 50% in size
In short: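 Tox21 10K compounds were tested for cytotoxicity against GeneBLAzer RXR-alpha HEK 293T cells grown in 2% charcoal-stripped FBS. Exposure lasted 16 hr at 37 C, 5% CO2; viability read by CellTiter-Glo luminescence.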

[3] = qHTS assay to identify small molecule antagonists of the retinoid acid receptor (RAR) signaling pathway - cell viability counter screen (AID 1159551); further: nearly all actives have a fitted effect of over 35% in size
In short: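 Following overnight attachment, C3RL4 reporter cells received DMSO-dissolved compounds and then retinol (1 uM final). Six hours later at 37 C, ATP content was measured by CellTiter-Glo luminescence.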

[4] = qHTS assay to identify small molecule antagonists of the retinoic acid receptor (RAR) signaling pathway (AID 1159552; further: nearly all actives have a fitted effect of over 50% in size)
In short: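 Overnight-plated C3RL4 reporter cells get compound, then retinol to 1 uM final; plates sit 6 hr at 37 C, 5% CO2. A luciferase reagent is added and light output recorded after 30 min at room temperature.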

[5] = qHTS assay to identify small molecule agonists of the retinoic acid receptor (RAR) signaling pathway (AID 1159553)
In short: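 Cell line C3RL4, RARE luciferase reporter. Treatment: compounds in DMSO, 6 hr, 37 C, 5% CO2, after overnight plating. Detection: luminescence, 30 min RT after reagent.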

[6] = qHTS assay to identify small molecule antagonists of the estrogen related receptor (ERR) signaling pathway - cell viability counter screen (AID 1224818);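 further: series mostly up to about 46 µM; viability measured after 17.5 h of compound exposure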
In short: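 Here, ERR cells are plated at 2,000 cells per well, allowed 6 h to attach, and treated with compounds in DMSO for 17.5 h at 37 C. CellTiter-Fluor is then added and fluorescence read after 30 min.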

[7] = qHTS assay to identify small molecule agonists of the estrogen related receptor (ERR) signaling pathway (AID 1224820)
In short: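 ERR reporter cells (NTP line) plated 2,000/well, incubated 6 h at 37 C/5% CO2, then pinned with compounds in DMSO and held 18 h at 37 C. One-Glo added; luminescence read after 30 min at room temperature.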

[8] = test system: estrogen-related receptor alpha (ERRalpha) with PGC-1alpha coactivator, human; assay: qHTS assay to identify small molecule antagonists of the estrogen related receptor signaling pathway with the pleiotropic PPARgamma coactivator (PGC) (AID 1224821; calls by dose curve;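 further: series mostly up to about 46 µM; lower luminescence signal means antagonism of PGC/ERR signalling; nearly all actives have a fitted effect of over 50% in size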)
In short: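 Cells engineered for PGC/ERR signalling (line from NTP) were plated 6 h at 37 C/5% CO2, then exposed to DMSO-dissolved compound for 18 h at 37 C. Luciferase activity was read by One-Glo luminescence after 30 min at room temperature.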

[9] = qHTS assay to identify small molecule antagonists of the estrogen related receptor signaling pathway with the pleiotropic PPARgamma coactivator (PGC) cell viability counter screen (AID 1224822;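 further: series mostly up to about 46 µM; viability read after 17.5 h compound exposure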)
In short: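 qHTS format, DMSO compound stocks pin-transferred onto PGC/ERR cells 6 h after plating; 17.5 h exposure at 37 C, then CellTiter-Fluor fluorescence.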

Measured: Potency

Sequence of Retinoic acid receptor RXR-alpha (Homo sapiens) (P19793 whole entry, looked up): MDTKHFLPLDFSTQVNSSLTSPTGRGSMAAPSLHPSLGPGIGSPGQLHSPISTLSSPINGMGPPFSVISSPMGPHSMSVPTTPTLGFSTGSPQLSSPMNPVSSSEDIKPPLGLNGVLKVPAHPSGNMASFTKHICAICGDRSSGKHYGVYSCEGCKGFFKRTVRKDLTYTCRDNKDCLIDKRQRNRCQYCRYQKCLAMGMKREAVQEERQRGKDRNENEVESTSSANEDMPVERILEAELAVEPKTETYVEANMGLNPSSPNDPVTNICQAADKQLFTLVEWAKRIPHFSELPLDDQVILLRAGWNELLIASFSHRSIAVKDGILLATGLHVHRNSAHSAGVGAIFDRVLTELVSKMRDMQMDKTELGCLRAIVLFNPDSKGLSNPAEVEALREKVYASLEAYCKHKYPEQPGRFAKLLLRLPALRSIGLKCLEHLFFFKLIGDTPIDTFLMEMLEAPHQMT

C=CCc1cc(OC)c2c(c1)OCO2
inactive: [1] | [2] | [3] | [4] | [5]

C=CCC1(C(C)CC)C(=O)NC(=O)NC1=O (centres undefined)
inactive: [1] | [2] | [3] | [4] | [5]

N[C@@H]1C[C@H]1c1ccccc1
inactive: [1] | [2] | [3] | [4] | [5]

CCC(=O)OC1(c2ccccc2)CCN(C)CC1
inactive: [1] | [2] | [3] | [4] | [5]

CCC(CC)(CNC(=O)CCCO)c1cccc(OC)c1
inactive: [1] | [2] | [3] | [4] | [5]

Cc1cc(OC(=O)N(C)C)nn1C(=O)N(C)C
inactive: [1] | [2] | [3] | [4] | [5]

COc1cc(CC(C)N)cc(OC)c1OC (centres undefined)
inactive: [1] | [2] | [3] | [4] | [5]

CN(C)CCc1c[nH]c2cccc(OP(=O)(O)O)c12
inactive: [1] | [2] | [3] | [4] | [5]

COC(=O)c1ccccc1CS(=O)(=O)NC(=O)Nc1nc(OC)cc(OC)n1
inactive: [1] | [2] | [3] | [4] | [5]

C=C1C[C@@H]2[C@H](CC[C@]3(C)C(=O)CC[C@@H]23)[C@@]2(C)C=CC(=O)C=C12
inactive: [1] | [2] | [3] | [4] | [5]

O=C(O)C(Cl)Br (centres undefined)
inactive: [1] | [2] | [3] | [4] | [5]

O=C(O)c1c(Cl)ccc2cc(Cl)cnc12
inactive: [1] | [2] | [3] | [4] | [5]

C=CCCC#N
inactive: [1] | [2] | [3] | [4] | [5]

C=C(Cl)CCl
inactive: [1] | [2] | [3] | [4] | [5]

CNC(=O)Oc1ccccc1C(C)C
inactive: [2] | [3] | [4] | [5]
active: [1] 49 µM

CC(C)(C)C(=O)C(Cl)Cl
inactive: [1] | [2] | [3] | [4] | [5]

O=S1(=O)OCCO1
inactive: [1] | [2] | [3] | [4] | [5]

O=c1[nH]c2ccccc2n1C1CCNCC1
inactive: [1] | [2] | [3] | [4] | [5]

COc1ccc(CN2CCNCC2)c(OC)c1OC
inactive: [1] | [2] | [3] | [4] | [5]

CCN(CC)CCOC(=O)C(O)(c1ccccc1)c1ccccc1
inactive: [1] | [2] | [3] | [4] | [5]

CCCCCCCCBr
inactive: [1] | [2] | [3] | [4] | [5]

O=C(O)C(Br)(Br)Br
inactive: [1] | [2] | [3] | [4] | [5]

Cn1c(CCCC(=O)O)nc2cc(N(CCCl)CCCl)ccc21
inactive: all assays above

CNC(=O)NC(O)C(Cl)(Cl)Cl (centres undefined)
inactive: [1] | [2] | [3] | [4] | [5]

O=C(NC(O)C(Cl)(Cl)Cl)NC(O)C(Cl)(Cl)Cl (centres undefined)
inactive: [1] | [2] | [3] | [4] | [5]

O=C(Cl)C(Cl)(Cl)Cl
inactive: [1] | [2] | [3] | [4] | [5]

CNC(=O)Oc1cc(C)c(N(C)C)c(C)c1
active: [1] 43.7 µM
inactive: [2] | [3] | [4] | [5]

N[C@@H](Cc1ccc(Oc2cc(I)c(O)c(I)c2)c(I)c1)C(=O)O
inactive: [1] | [2] | [3] | [4] | [5]

CCC(C)(C#N)N=NC(C)(C#N)CC (centres undefined)
inactive: [1] | [2] | [3] | [4] | [5]

CCN(CCO)CCO
inactive: [1] | [2] | [3] | [4] | [5]

C[C@H](N)C(=O)c1ccccc1
inactive: [1] | [2] | [3] | [4] | [5]

CC[C@H](N)c1ccccc1
inactive: [1] | [2] | [3] | [4] | [5]

C=CCN1CC[C@]23CCCC[C@H]2[C@H]1Cc1ccc(O)cc13
inactive: [1] | [2] | [3] | [4] | [5]

C=CC(=O)OCCN(C)C
inactive: [1] | [2] | [3] | [4] | [5]

CC(C)(O)C(Cl)(Cl)Cl
inactive: [1] | [2] | [3] | [4] | [5]

CCOC(=O)CCl
inactive: [1] | [2] | [3] | [4] | [5]

CC(C)(C1CCC(O)CC1)C1CCC(O)CC1 (centres undefined)
inactive: [1] | [2] | [3] | [4] | [5]

CCCOC(=O)c1cncn1C(C)c1ccccc1 (centres undefined)
inactive: [1] | [2] | [3] | [4] | [5]
